PubChem BioAssay (NCATS)
Results filed as inconclusive are left out. Activity calls are given as the source filed them. The call rests on the fitted dose curve; in most records, active means well fitted inhibition curve with a large enough effect; inconclusive means small, poorly fitted or top-dose-only effect; inactive means flat fitted curve, though single readings scatter.

Columns and labels:
Test in all cases: qHTS profiling for inhibitors of Plasmodium falciparum proliferation (AID 504749); further: nearly all actives have a fitted effect of over 60% in size
Conditions in all cases: P. falciparum in erythrocytes, SYBR Green DNA, 72 h; series mostly up to 28.7 µM
C2A = system: C2A
How it was run: (§1)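 Quantitative HTS: compounds pinned into medium, infected erythrocytes added (0.3% parasitemia, 2.5% hematocrit), 72 h culture at 37 C under 5% CO2. Saponin/Triton lysis with SYBR Green I, overnight RT, then fluorescence read.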

CP185 = system: CP185
How it was run: as §1

CP191 = system: CP191
How it was run: as §1

CP192 = system: CP192
How it was run: as §1

CP194 = system: CP194
How it was run: as §1

CP201 = system: CP201
How it was run: as §1

CP203 = system: CP203
How it was run: as §1

CP211 = system: CP211
How it was run: as §1

CP215 = system: CP215
How it was run: as §1

CP217 = system: CP217
How it was run: as §1

Measured: Potency

CCCCCCCCCCCCCCCCC(C(=O)O)C(O)(CC(=O)O)C(=O)O (configuration not stated)
inactive: all assays above

Cc1c(C(=O)NCCO)[n+](=O)c2ccccc2n1[O-]
inactive: all assays above

Cc1ccsc1C(=CCCN1CCC[C@@H](C(=O)O)C1)c1sccc1C
inactive: all assays above

CC(=O)N[C@@H](Cc1ccc(O)cc1)C(=O)O
inactive: all assays above

COC(=O)c1cccnc1
inactive: all assays above

O=C(Cn1ccnc1[N+](=O)[O-])NCc1ccccc1
inactive: all assays above

CC(=O)Nc1cccc(O)c1
inactive: all assays above

CCOc1ccc(C(=O)OCCN(CC)CC)cc1
inactive: all assays above

CCN(CC)CCc1nc(-c2ccccc2)no1
inactive: all assays above

CN/C(=C\[N+](=O)[O-])NCCSCc1csc(CN(C)C)n1
inactive: all assays above

COc1ccc(C(=O)N2CCN(CC(=O)N3CCOCC3)CC2)cc1
inactive: all assays above

CCS(=O)(=O)CCn1c([N+](=O)[O-])cnc1C
inactive: all assays above

CN(C(=O)c1c(O)c2ccccc2n(C)c1=O)c1ccccc1
inactive: all assays above

O=c1[nH]cnc2nc[nH]c12
inactive: all assays above

Cc1c(NC(C)C)c(=O)n(-c2ccccc2)n1C
inactive: all assays above

Nc1ccc(S(=O)(=O)c2ccc(N)cc2)cc1
inactive: all assays above

CC(C)C[C@@H](N)C(=O)O
inactive: all assays above

O=C1c2cccc(O)c2C(=O)c2c(O)cccc21
not listed: CP203
inactive: all other assays above

Cc1cc(OI)c(C(C)C)cc1-c1cc(C(C)C)c(OI)cc1C
inactive: CP185 | CP194 | CP201 | CP203 | CP211

COc1ccccc1Oc1c(NS(=O)(=O)c2ccc(C(C)(C)C)cc2)nc(-c2ncccn2)nc1OCCO
not listed: CP215
inactive: all other assays above

CCCCCCCC(=O)OCC(O)CO (configuration not stated)
inactive: all assays above

NC(N)=NCCN1CCCCCCC1
not listed: CP215
inactive: all other assays above
